Activity calls are given as the source filed them.

Assay [1] deals with Human papillomavirus type 1a protein E7 (residues 44-93). In words: small molecules binding HPV E7 44-93 – biochemical, small-molecule microarray, residues 44-93, 635 nm fluorescence, primary screen (AID 1108).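 Note: E7 fragment applied at 1 µg/mL in TBST for 1 h at 4 C; score combines spot fluorescence with its signal to noise ratio.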 Conditions: fluorescence 635 nm, higher = more signal.
Assay [2] can be described thus: hepatitis C replication reporter changes, two-sided – Huh7 cells, luciferase reporter, HCV replication inhibitor project, primary screen (AID 1109).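 Note: huh7 hepatoma cells harbouring a luciferase neomycin HCV replicon reporter; luciferase luminescence as measure of HCV replicon replication; test concentration not given here.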 Conditions: Huh7 HCV replicon luciferase reporter, 48 h; higher = more signal. A general note: Reporter assays use an easily measured gene product as a stand-in for the process of interest.
The target of assay [3] is Left-right determination factor 2 (Homo sapiens) (UniProt O00292). In words: small molecules binding LEFTY2 protein – biochemical, small-molecule microarray, 635 nm fluorescence scan, primary screen (AID 1110). Conditions: higher = more signal.
Assay [4] deals with Calmodulin-1 (Homo sapiens) (UniProt P0DP23). In words: small molecules binding calmodulin-1 with EGTA – biochemical, small-molecule microarray, Cy5-labelled CALM1, profiling panel (AID 1111).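 Note: labelled calmodulin applied in Tris saline Tween buffer holding calcium plus EGTA and DTT.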 The following applies: Cy5-CALM1 binding fluorescence, higher = more signal.
The target is the same in assay [5]. The experiment in a line: small molecules binding Ca-loaded calmodulin-1 – biochemical, small-molecule microarray, Cy5-labelled CALM1, plus calcium, artefact control for SMM control-protein annotation, profiling panel (AID 1112).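 Note: score merges spot fluorescence with signal to noise from triplicate slides.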 Conditions: Cy5-CALM1 binding fluorescence, higher = more signal.
Assay [6] in a line: probe aWnt5a binding to arrayed compounds – biochemical, biotinylated probe, 635/667 nm fluorescence, primary screen (AID 1113).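 Note: score merges 667 nm fluorescence intensity with signal-to-noise per printed feature.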 Conditions: small-molecule microarray, higher = more signal.
A short description of assay [7]: probe aShh binding to arrayed compounds – biochemical, biotinylated probe, 635/667 nm fluorescence, primary screen (AID 1114).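 Note: probe is biotin-labelled aShh protein from a stem cell growth factor screen; measures binding of labelled protein to compounds printed on the slide; score merges feature fluorescence at 667 nm with signal-to-noise.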 The following applies: small-molecule microarray, higher = more signal.
Assay [8] is described as follows: probe aNog binding to arrayed compounds – biochemical, biotinylated probe, 635/667 nm fluorescence, primary screen (AID 1115).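 Note: probe is biotinylated aNog protein used at 0.15 µg/mL for 1 h at 4 C; z-score combines 667 nm fluorescence of each spot with its signal to noise.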 Conditions: small-molecule microarray, higher = more signal.
Assay [9] deals with Torsin-1A-interacting protein 1 (Homo sapiens) (UniProt Q5JTV8). The experiment in a line: compound microarray binding of lysate hLAP1 – cell lysate, small-molecule microarray, COS7 lysate, 635/667 nm fluorescence, primary screen (AID 1116). Conditions: 635 nm fluorescence, higher = more signal.
Assay [10] has as its target Alpha-bungarotoxin (Bungarus multicinctus) (UniProt P60615). In words: compounds binding labelled alpha-BTX control protein – biochemical, small-molecule microarray, Alexa647 label, 635/667 nm fluorescence, artefact control for SMM control protein annotation, profiling panel (AID 1117). Conditions: alpha-BTX-A647 binding fluorescence, higher = more signal.
The target of the next assay is Albumin (Bos taurus) (UniProt P02769). In words: compounds binding labelled BSA control protein – biochemical, small-molecule microarray, Alexa647 label, 635/667 nm fluorescence, artefact control for SMM control protein annotation, profiling panel (AID 1118).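 Note: score merges 667 nm emission intensity and signal-to-noise per printed compound spot.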 Conditions: BSA-A647 binding, fluorescence 635 nm, higher = more signal.
A short description of assay [11]: probe aXIP binding to arrayed compounds – biochemical, NeuroSMM set, 635/667 nm fluorescence, primary screen (AID 1119).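 Note: probe is the protein aXip251-270 applied at 1 µg/mL to compound-printed slides; binding of probe to printed compounds measured as 667 nm fluorescence plus signal to noise.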 The following applies: small-molecule microarray, higher = more signal, called active from +8 up or from −8 down.
Assay [12] in a line: probe aNOTCH3 binding on compound microarray – biochemical, small-molecule microarray, 635/667 nm fluorescence, primary screen (AID 1120).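 Note: probe is a biotin-tagged antibody raised against NOTCH3 rather than NOTCH3 protein; score merges spot fluorescence near 667 nm with spot signal to noise.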 Conditions: higher = more signal.
Assay [13] can be described thus: probe aNOTCH2 binding on compound microarray – biochemical, small-molecule microarray, 635/667 nm fluorescence, primary screen (AID 1121).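 Note: score merges feature fluorescence read at 667 nm with its signal to noise.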 Conditions: higher = more signal.
The target of assay [14] is Carbonic anhydrase 2 (Homo sapiens) (UniProt P00918). In words: compounds binding carbonic anhydrase 2 – biochemical, small-molecule microarray, Alexa647-labelled CAII, profiling panel (AID 1122). Conditions: CAII-A647 binding fluorescence, higher = more signal.
Assay [15] is described as follows: COS7 lysate on small-molecule microarray, probe aHis, 635 nm (AID 1123).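 Note: z-score combines 667nm fluorescence intensity with signal-to-noise per printed compound spot.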 Conditions: COS7 cell lysate, fluorescence, higher = more signal.
Assay [16] in a line: probe aLAP1 signal on lysate-treated microarray – cell lysate, small-molecule microarray, COS7 lysate, primary screen (AID 1124).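 Note: lysate comes from COS7 cells expressing LAP1 and is applied at 0.3 µg/mL; score merges spot fluorescence near 667 nm with signal-to-noise over triplicate slides.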 The following applies: probe aLAP1, fluorescence, higher = more signal.
The next assay has as its system Sam68 (KHDRBS1). In words: compounds binding KHDRBS1 protein – biochemical, small-molecule microarray, 635 nm fluorescence, primary screen (AID 1125).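 Note: score merges 667 nm channel intensity with signal to noise over triplicate slides.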 The following applies: higher = more signal.
Assay [17] relates to Chordin-like protein 2 (CHRDL2). The experiment in a line: compounds binding chordin-like 2 – biochemical, small-molecule microarray, 635 nm fluorescence, primary screen (AID 1126).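 Note: printed compound slides probed with Chrdl2 protein at 4 µg/mL for 1 h at 4 C; score merges 667 nm emission intensity with signal to noise over three replicate slides.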 Conditions: fluorescence 635 nm, higher = more signal.
For assay [18], the target named is Concanavalin-A (Canavalia ensiformis) (UniProt P02866). In words: compounds binding concanavalin A lectin – biochemical, small-molecule microarray, Alexa647 label, 635 nm, artefact control for SMM control protein annotation, primary screen (AID 1127).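 Note: z combines 667 nm emission intensity with signal-to-noise across three replicate slides.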 The following applies: ConA-A647 binding fluorescence, higher = more signal.
Sequence of Concanavalin-A (Canavalia ensiformis) (P02866 whole entry, looked up): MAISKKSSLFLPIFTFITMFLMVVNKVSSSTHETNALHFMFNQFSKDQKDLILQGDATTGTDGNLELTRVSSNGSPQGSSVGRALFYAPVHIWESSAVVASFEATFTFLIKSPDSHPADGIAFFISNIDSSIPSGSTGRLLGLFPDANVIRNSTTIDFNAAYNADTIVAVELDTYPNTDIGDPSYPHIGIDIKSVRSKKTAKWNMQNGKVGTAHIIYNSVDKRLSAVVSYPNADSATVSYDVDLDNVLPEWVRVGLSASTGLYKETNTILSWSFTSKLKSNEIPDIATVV

Sequence of Alpha-bungarotoxin (Bungarus multicinctus) (P60615 whole entry, looked up): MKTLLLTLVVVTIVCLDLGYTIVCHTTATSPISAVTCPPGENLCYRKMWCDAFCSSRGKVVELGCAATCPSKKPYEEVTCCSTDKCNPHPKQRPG
Sequence of Albumin (Bos taurus) (P02769 whole entry, looked up): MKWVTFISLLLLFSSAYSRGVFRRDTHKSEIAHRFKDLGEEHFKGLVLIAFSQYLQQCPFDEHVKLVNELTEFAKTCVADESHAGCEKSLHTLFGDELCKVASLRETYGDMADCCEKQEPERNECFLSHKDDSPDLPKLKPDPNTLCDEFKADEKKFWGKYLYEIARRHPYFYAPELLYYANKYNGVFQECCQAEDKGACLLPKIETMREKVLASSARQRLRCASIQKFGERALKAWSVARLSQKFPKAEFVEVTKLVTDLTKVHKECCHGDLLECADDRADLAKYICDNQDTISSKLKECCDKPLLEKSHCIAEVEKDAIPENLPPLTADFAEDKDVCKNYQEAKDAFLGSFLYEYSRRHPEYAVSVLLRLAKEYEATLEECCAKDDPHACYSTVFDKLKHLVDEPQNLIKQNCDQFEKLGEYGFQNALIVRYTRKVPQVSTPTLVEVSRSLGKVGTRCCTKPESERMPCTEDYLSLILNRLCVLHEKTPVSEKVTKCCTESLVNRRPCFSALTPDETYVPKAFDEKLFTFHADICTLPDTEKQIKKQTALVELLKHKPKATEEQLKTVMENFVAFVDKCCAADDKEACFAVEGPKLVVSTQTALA
Sequence of Torsin-1A-interacting protein 1 (Homo sapiens) (Q5JTV8 whole entry, looked up): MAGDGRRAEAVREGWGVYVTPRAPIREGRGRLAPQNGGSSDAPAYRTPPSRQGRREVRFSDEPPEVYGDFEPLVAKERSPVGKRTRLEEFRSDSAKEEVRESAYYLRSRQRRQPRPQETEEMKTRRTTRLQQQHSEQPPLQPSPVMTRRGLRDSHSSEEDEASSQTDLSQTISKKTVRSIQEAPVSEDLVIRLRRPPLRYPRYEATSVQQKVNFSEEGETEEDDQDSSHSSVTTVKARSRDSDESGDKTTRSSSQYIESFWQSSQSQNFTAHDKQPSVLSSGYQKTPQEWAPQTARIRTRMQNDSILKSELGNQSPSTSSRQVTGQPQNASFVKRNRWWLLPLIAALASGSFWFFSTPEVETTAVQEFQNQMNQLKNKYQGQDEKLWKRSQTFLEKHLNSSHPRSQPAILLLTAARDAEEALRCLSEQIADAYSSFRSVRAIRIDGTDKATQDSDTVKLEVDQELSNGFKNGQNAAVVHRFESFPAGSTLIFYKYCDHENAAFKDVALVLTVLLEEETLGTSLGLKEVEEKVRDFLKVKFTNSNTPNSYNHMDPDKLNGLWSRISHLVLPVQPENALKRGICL
Sequence of Left-right determination factor 2 (Homo sapiens) (O00292 whole entry, looked up): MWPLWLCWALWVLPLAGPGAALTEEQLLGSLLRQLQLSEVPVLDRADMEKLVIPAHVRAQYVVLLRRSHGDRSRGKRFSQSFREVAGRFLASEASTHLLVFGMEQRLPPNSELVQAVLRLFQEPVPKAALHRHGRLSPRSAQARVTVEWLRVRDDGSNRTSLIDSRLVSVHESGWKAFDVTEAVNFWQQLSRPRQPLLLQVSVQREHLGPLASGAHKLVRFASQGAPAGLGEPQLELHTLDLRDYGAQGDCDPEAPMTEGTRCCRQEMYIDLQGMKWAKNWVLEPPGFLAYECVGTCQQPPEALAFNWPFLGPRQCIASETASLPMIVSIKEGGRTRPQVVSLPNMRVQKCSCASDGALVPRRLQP

Turning to `O=C1O[C@@H](c2ccccc2)[C@@H](c2ccccc2)N2[C@@H](c3ccc(O)cc3)[C@]3(C(=O)Nc4ccc(C#CC5=CCCCC5)cc43)[C@@H](C(=O)N3CCCCCCC3)[C@H]12`, the composite z-score came out at 1.38 in assay [1]; 0.455 in assay [3]; 1.61 in assay [4]; 0.485 in assay [5]; 0.654 in [6]; 2.04 in assay [7]. For the same compound, the composite z-score in assay [8] amounted to 2.52; in [9], 3.16; in assay [10] it was 2.25; with Albumin (Bos taurus), 0.508; in assay [12] it was 1.24; in assay [13], 0.276. Moreover, the composite z-score came to 0.589 in [14]; 2.97 in [15]; 1.85 in assay [16]; 1.29 in the assay with Sam68 (KHDRBS1); 0.543 in [17]; 0.702 in assay [18]. In addition, the z-score in [2] was -1.46. Besides, the composite Z-score in assay [11] was 2.78 (inactive).

For `C=CC[C@@]1(C(=O)O)N=C(c2ccc(OCCCO)cc2)O[C@@H]1c1ccccc1CN=[N+]=[N-]`, the composite z-score in assay [1] was 0.895; in assay [3], 0.461; in assay [4] it was 1.83; in [5], 0.608; in assay [6], 0.115; in assay [7] it was -0.0119. Moreover, the composite z-score is 0.0139 in [8]; 0.976 in assay [9]; 0.974 in assay [10]; 0.557 in the assay with Albumin (Bos taurus); 0.0991 in [12]; -0.147 in [13]. In addition, the composite z-score in assay [14] is 0.596; in assay [15], 1.9; in [16], 0.0424; in the assay with Sam68 (KHDRBS1), 0.826; in [17], 0.439; in assay [18], 1.05. Also, the z-score in assay [2] was -1.99. Further, the composite Z-score in assay [11] was -0.632 (inactive).

As for `C=C(C(=O)CC[C@@H](OC(C)=O)c1cccc(OCCO)c1)C(C)C`, the composite z-score in assay [1] was 0.974; in assay [3], -0.865; in [4] it was -0.35; in [5] it was -0.94; in assay [6], -0.0276; in [7] it was -0.223. In addition, the composite z-score in [8] was -0.0863; in assay [9], 0.847; in assay [10], 0.221; with Albumin (Bos taurus), 0.371; in [12] it was -0.0311; in assay [13], -0.148. The composite z-score in assay [14] was 0.862; in [15] it was 1.82; in [16], 0.0326; in the assay with Sam68 (KHDRBS1) it was 0.813; in assay [17] it was -0.298; in assay [18] it was 0.691. The z-score in assay [2] is -3.23. In addition, the composite Z-score in assay [11] is 0.566 (inactive).

In the case of `CC(C)[C@@H](C(=O)O)n1cc(-c2ccccc2)nn1`, the composite z-score came to 0.972 in [1]; 0.396 in [3]; 0.913 in assay [4]; 0.957 in assay [5]; 0.0145 in assay [6]; 0.227 in assay [7]. The composite z-score in assay [8] was -0.0238; in assay [9], 0.941; in [10], 1.03; with Albumin (Bos taurus) it was 0.739; in assay [12] it was -0.0225; in assay [13], -0.0454. For the same compound, the composite z-score in assay [14] was 0.39; in assay [15], 0.575; in [16], 0.547; with Sam68 (KHDRBS1), 1.06; in [17], -0.145; in [18] it was 1.12. In [2], this compound came in with a z-score of 0.281. Besides, in assay [11], the composite Z-score is 0.0388 (inactive).

Take `C=CCNC(=O)[C@@H]1[C@H]2C(=O)O[C@H](c3ccccc3)[C@H](c3ccccc3)N2[C@H](c2ccc(O)cc2)[C@@]12C(=O)Nc1ccc(C#CC3(O)CCCCCC3)cc12`: the composite z-score in [1] is 0.754; in assay [3] it was 0.0712; in assay [4], -0.542; in assay [5] it was -0.0571; in [6] it was -0.127; in [7], 0.488. The composite z-score in assay [8] is -0.499; in [9] it was 0.824; in assay [10], -0.243; with Albumin (Bos taurus), -0.277; in assay [12], 0.39; in assay [13], -0.179. In addition, the composite z-score is 0.653 in assay [14]; 1.04 in assay [15]; 0.107 in assay [16]; -0.133 in the assay on Sam68 (KHDRBS1); 0.227 in assay [17]; -0.197 in assay [18]. Also, in assay [2], the z-score is -0.608. In [11], the composite Z-score is 0.156 (inactive).
